Laboratory results reported in ChEMBL document CHEMBL3988442, “University of Dundee, Small-Polar-MMV Screening Library” (2021).
For some assays here: Measured potencies and affinities stand elsewhere.

Experiments:
Parameters in all cases: scale not given: direction of the effect not stated beside the values
[1] = target: Protein translocase subunit SecA (Escherichia coli (strain K12)) (UniProt P10408); assay: Assay to Identify E. coli SecA ATPase Inhibitors; format: functional; conditions: 30 µM
Protein translocase subunit SecA (Escherichia coli (strain K12)), sequence (P10408 whole entry): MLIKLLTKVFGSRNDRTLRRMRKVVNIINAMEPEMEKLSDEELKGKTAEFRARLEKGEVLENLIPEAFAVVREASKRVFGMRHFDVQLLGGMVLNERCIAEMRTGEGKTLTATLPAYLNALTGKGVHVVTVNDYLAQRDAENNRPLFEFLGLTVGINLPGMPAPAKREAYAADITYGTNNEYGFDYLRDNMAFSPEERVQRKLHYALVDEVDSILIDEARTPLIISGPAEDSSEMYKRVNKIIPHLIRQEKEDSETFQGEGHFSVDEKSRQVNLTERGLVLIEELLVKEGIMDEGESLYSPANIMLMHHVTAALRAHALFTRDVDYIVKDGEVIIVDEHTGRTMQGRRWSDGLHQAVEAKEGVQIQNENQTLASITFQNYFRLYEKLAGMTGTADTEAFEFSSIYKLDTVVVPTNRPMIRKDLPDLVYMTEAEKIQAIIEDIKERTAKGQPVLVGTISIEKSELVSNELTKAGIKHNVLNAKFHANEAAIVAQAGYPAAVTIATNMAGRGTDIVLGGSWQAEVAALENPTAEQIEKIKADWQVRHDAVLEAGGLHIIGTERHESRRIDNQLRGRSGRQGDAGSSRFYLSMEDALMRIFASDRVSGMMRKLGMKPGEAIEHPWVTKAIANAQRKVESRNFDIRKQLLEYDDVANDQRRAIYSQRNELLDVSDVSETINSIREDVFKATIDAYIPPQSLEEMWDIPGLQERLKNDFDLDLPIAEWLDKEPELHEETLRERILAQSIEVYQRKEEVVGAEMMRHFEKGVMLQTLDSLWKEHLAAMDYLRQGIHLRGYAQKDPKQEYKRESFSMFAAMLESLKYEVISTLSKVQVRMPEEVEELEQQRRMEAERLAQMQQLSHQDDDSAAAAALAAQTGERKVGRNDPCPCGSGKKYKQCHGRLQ

[2] = target: T1, Ubiquitin-activating enzyme e1, putative (Leishmania donovani (strain BPK282A1)) (UniProt E9BSI1); assay: Leishmania donovani Ubiquitin Activating Enzyme (LdE1); format: functional; conditions: 30 µM
T1 sequence (whole entry): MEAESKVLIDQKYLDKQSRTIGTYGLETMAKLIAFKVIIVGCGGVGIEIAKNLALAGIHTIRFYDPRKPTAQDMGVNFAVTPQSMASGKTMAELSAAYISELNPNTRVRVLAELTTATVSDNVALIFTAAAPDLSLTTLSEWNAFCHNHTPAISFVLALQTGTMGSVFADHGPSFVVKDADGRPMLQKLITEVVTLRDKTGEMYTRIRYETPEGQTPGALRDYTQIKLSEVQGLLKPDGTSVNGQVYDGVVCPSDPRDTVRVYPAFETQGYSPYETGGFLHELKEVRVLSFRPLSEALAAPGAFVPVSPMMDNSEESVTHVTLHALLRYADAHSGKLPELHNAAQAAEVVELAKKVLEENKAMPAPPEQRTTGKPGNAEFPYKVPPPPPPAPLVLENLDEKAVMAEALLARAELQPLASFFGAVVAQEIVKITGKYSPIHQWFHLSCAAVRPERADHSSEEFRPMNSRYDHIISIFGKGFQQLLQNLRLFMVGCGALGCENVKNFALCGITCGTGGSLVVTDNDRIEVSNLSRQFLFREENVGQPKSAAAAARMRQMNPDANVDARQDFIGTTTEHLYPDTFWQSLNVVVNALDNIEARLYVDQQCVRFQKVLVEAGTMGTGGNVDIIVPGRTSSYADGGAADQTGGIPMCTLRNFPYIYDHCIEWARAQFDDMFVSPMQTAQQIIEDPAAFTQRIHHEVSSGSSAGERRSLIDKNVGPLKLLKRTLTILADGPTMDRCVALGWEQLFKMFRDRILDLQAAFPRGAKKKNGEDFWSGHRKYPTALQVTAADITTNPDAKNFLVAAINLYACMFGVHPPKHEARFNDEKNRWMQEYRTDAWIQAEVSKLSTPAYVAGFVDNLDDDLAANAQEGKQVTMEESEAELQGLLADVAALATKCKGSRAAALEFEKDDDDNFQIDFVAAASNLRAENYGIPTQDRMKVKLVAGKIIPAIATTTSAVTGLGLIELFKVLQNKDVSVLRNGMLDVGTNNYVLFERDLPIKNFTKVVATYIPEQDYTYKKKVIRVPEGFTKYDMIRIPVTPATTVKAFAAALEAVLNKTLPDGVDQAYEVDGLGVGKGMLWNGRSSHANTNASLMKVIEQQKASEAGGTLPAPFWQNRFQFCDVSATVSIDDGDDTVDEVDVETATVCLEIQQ

[3] = target: AMP-activated protein kinase, AMPK (Homo sapiens) (UniProt P54646+O43741+P54619+Q9UGJ0+Q9Y478+Q13131+Q9UGI9); assay: AMP-dependent Kinase enzyme assay. An in vitro enzyme assay that detects ADP turnover that is directly proportional to AMPK activity. This uses naive AMPK that is activated during the assay with MK-8722; format: functional; conditions: 30 µM
[4] = target: Sialic acid-binding Ig-like lectin 9 (Homo sapiens) (UniProt Q9Y336); assay: Hs-Siglec9 ALPHAscreen SOP 20170721; conditions: 10 µM
Sialic acid-binding Ig-like lectin 9 (Homo sapiens), sequence (Q9Y336 whole entry): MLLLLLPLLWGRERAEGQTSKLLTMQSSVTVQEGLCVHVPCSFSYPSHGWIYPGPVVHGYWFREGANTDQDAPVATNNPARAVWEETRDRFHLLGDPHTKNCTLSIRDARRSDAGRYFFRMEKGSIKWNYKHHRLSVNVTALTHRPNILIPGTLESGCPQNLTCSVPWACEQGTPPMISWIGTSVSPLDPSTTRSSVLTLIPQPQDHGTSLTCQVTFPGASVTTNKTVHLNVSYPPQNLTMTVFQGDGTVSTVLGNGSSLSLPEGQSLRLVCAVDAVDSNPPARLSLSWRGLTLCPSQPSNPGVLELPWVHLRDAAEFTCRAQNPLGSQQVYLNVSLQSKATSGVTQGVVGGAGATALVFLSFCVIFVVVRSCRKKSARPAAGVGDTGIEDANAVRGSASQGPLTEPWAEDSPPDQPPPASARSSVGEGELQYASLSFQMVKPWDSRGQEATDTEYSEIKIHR

[5] = system: Trypanosoma cruzi; assay: Trypanosoma cruzi phosphomannomutase and mannose-1-phosphate guanylyltransferase assay; format: functional; conditions: 10 µM
[6] = target: T2, Arginase-2, mitochondrial (Homo sapiens) (UniProt P78540); assay: in vitro enzyme assay to detect the production of urea directly proportional to the activity of Arginase II; format: functional; conditions: 33.3 µM; note: in the data most compounds retested in dose-response had high values
T2 sequence (whole entry): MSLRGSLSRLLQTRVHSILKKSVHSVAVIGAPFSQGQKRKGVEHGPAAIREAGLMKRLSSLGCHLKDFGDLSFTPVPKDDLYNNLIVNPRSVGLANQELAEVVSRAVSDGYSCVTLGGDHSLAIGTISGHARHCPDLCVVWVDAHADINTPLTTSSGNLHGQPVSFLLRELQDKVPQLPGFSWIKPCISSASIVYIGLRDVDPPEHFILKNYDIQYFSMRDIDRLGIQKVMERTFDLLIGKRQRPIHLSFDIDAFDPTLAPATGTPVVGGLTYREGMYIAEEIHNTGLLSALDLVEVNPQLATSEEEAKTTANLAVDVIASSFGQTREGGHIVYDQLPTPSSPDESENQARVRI

[7] = target: T3, Proteasome subunit beta (Trypanosoma cruzi) (UniProt O96673); assay: Trypanosoma cruzi proteasome chymotrypsin-like activity (TcProtChymo) assay.; note: in the data most compounds retested in dose-response had high values; format: functional; conditions: 9.37 µM
T3 sequence (whole entry): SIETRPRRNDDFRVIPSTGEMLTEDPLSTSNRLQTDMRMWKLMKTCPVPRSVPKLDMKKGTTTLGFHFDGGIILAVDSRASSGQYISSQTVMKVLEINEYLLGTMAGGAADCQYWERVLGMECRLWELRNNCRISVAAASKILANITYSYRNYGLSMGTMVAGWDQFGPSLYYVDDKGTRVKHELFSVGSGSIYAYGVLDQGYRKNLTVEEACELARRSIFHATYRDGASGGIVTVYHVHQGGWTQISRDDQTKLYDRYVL

[8] = species on record: Homo sapiens; assay: To identify inhibition of the IFN signalling (Jak-Stat) pathway via expression of an eGFP reporter gene under the control of an IFN-stimulated response element (ISRE) containing MxA promoter.; format: functional; conditions: 30 µM
[9] = target: T4, Tyrosyl-tRNA synthetase, putative (Trypanosoma cruzi (strain CL Brener)) (UniProt Q4DSP6); assay: Trypanosoma cruzi tyrosyl tRNA synthetase (TcYRS) _High Tyrosine SOP; format: functional; conditions: 30 µM; note: in the data most compounds retested in dose-response had high values
T4 sequence (whole entry): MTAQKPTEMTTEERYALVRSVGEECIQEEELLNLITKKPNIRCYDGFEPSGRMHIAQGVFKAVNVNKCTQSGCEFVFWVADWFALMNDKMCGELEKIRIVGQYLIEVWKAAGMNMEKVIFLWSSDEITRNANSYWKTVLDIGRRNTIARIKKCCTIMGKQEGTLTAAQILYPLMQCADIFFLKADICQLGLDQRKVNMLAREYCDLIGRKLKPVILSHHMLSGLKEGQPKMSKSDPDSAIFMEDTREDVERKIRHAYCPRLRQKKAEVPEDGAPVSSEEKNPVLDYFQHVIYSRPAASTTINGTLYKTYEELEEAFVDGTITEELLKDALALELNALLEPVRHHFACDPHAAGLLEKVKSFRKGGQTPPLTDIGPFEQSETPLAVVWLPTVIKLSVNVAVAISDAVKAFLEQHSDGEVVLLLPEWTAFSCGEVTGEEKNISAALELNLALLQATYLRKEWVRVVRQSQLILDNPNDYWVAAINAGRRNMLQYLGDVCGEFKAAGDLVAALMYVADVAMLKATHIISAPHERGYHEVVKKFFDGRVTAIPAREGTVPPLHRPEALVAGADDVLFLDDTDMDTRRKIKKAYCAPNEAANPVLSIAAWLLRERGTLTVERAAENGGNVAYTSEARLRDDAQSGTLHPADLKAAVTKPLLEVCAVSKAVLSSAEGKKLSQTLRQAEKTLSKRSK

[10] = target: T4, Tyrosyl-tRNA synthetase, putative (Trypanosoma cruzi (strain CL Brener)); assay: Trypanosoma cruzi tyrosyl tRNA synthetase (TcYRS) SOP; format: functional; conditions: 30 µM
[11] = target: Chromo domain-containing protein 1 (Saccharomyces cerevisiae (strain ATCC 204508 / S288c) (Baker's yeast)) (UniProt P32657); assay: ScCHD-1 Enzyme Inhibition Assay; format: functional; conditions: 30 µM; note: in the data most compounds retested in dose-response had high values
Chromo domain-containing protein 1 (Saccharomyces cerevisiae (strain ATCC 204508 / S288c) (Baker's yeast)), sequence (P32657 whole entry, the tested form may be a part): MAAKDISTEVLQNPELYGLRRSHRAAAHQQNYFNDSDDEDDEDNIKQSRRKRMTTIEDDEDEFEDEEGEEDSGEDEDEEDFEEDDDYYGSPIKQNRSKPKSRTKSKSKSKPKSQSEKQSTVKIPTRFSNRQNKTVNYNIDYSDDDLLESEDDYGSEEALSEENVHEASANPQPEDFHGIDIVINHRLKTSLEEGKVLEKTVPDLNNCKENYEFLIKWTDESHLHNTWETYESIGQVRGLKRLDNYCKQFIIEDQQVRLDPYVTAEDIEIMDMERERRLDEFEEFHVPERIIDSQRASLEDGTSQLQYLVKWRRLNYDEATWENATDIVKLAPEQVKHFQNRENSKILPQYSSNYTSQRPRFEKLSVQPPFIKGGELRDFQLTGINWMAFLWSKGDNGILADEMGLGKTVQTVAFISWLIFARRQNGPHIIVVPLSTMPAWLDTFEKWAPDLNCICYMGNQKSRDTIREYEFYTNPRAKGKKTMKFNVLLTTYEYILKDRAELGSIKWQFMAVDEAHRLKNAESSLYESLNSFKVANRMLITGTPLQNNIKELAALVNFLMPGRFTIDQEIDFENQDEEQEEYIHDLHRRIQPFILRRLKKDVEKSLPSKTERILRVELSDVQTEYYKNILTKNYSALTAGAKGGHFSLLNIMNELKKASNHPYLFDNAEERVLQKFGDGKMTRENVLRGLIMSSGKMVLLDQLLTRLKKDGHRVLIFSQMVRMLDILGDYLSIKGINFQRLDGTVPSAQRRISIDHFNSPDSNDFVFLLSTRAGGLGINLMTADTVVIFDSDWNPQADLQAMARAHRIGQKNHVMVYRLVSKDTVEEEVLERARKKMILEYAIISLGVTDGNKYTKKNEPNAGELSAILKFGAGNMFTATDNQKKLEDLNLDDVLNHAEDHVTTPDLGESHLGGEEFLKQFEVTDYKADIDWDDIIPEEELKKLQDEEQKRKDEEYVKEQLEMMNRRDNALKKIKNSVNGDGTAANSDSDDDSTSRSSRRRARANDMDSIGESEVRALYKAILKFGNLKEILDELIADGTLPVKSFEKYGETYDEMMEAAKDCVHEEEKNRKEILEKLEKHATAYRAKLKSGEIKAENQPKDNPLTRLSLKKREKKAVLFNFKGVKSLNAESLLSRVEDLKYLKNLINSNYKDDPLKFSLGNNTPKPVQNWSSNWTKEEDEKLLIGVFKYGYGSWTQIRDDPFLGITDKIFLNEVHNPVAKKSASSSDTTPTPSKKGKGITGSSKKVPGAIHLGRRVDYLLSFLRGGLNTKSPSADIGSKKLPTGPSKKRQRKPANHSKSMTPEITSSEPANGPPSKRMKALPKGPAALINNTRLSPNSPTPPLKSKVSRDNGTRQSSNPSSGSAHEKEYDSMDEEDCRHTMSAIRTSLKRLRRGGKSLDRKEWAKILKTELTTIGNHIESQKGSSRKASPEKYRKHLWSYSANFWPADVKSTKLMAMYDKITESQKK

For `CC(C)Oc1ncccc1CNC(=O)N1CCC(C(N)=O)C1` (centres undefined), the Percent Effect [1] was -6.99%, the Percent Effect [2] was 5.26% and the Percent Effect [3] was -1.63%. For the same compound, the Percent Effect [4] was 3.84%, the Percent Effect [5] was -4.51% and the Percent Effect [6] was 2.68%. It also gave a Percent Effect [7] of 2%, a Percent Effect [8] of 23.8% and a Percent Effect [9] of 1.47%. It also gave a Percent Effect [10] of 7.32% and a Percent Effect [11] of -0.235%.
`O=C(NCCCn1cccn1)N1CCCC1c1ccncc1` (centres undefined) gave a Percent Effect [1] of -5.24%, a Percent Effect [2] of 2.67% and a Percent Effect [3] of -0.283%. For the same compound, the Percent Effect [4] was 0.781%, the Percent Effect [5] was -6.13% and the Percent Effect [6] was -1.56%. The Percent Effect [7] was 15.3%, the Percent Effect [8] was 25.4% and the Percent Effect [9] was 0.546%. For the same compound, the Percent Effect [10] was 1.24% and the Percent Effect [11] was -6.79%.
`NC(=O)C1CN(Cc2c[nH]cn2)CCN(C2CCOCC2)C1` (centres undefined) gave a Percent Effect [1] of 1.35%, a Percent Effect [2] of 4.05% and a Percent Effect [3] of 5.54%. It also gave a Percent Effect [4] of 9.65%, a Percent Effect [5] of -7.12% and a Percent Effect [6] of 18.8%. It also gave a Percent Effect [7] of 7.02%, a Percent Effect [8] of 19.2% and a Percent Effect [9] of 12.9%. It also gave a Percent Effect [10] of 19.5% and a Percent Effect [11] of -6.44%.
Work on `COc1ccc(NC(=O)NC(C)c2nc[nH]n2)cc1` (centres undefined) yielded a Percent Effect [1] of -1.78%, a Percent Effect [2] of 8.11% and a Percent Effect [3] of -0.122%. The Percent Effect [4] was 9.35%, the Percent Effect [5] was 3.03% and the Percent Effect [6] was 19.6%. The Percent Effect [7] was 17.9%, the Percent Effect [8] was -13.4% and the Percent Effect [9] was 0%. It also gave a Percent Effect [10] of 11.1% and a Percent Effect [11] of -3.04%.
